Screening data as filed in PubChem BioAssay.
Only some compounds are listed: those with a hit (about 21% of all), similar ones and a draw of the others.
Shiga toxin inh: inhibitors of Shiga toxin in Vero cells; Vero cells, Shiga toxin protein synthesis inhibition reporter; inhibition, % at 38.7 µM; actives 9.2% (n = 290,000); AID 2315; in the data active = inhibition mostly above about 28%, no sharp cut-off; inactive = mostly below about 43%; note: 0% is about no effect
Pf growth 48h: inhibits P. falciparum growth in the first generation, 48 h; P. falciparum luciferase growth in erythrocytes, 48 h; Potency, µM (highest dose often 28.7 µM), without a hit: at the top dose activity change, negative = inhibition, usual class: inhibitors; actives 5.9% (n = 310,000); AID 504832; note: potency is the fitted concentration of half-maximal effect; % is set by controls: 0 for no effect and ±100 for the full control effect
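Luciferase-expressing P. falciparum in infected erythrocytes (2% hematocrit, 0.1% parasitemia final) in RPMI 1640/0.5% Albumax were exposed to compound for 48 hours at 37 C, 5% CO2; growth read as luminescence.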
Pf growth 96h: P. falciparum growth inhibition at 96 hours. actives 6.9% (n = 320,000). Potency, µM (highest dose often 28.7 µM), for inactives: top-dose activity change, negative = inhibition, hits mostly inhibitors. P. falciparum luciferase reporter growth, 96 h; note: potency is the fitted concentration of half-maximal effect; % is set by controls: 0 for no effect and ±100 for the full control effect
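Delayed-death screen, second-generation endpoint: infected erythrocytes, 2% hematocrit, 0.05% parasitemia final; 96 hours at 37 C, 5% CO2; luciferase detection reagent; luminescence decrease equals reduced growth.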
Giardia FBPA inh: inhibitors of Giardia lamblia fructose-1,6-bisphosphate aldolase | Potency, µM (top dose mostly 59.6 µM), for the others: at the top dose activity, negative = inhibition, usual class: inhibitors | AID 2451 | actives 0.71% (n = 290,000) | A8B2U2 | purified Giardia FBPA; note: potency is the fitted concentration of half-maximal effect; % is set by controls: 0 for no effect and ±100 for the full control effect; nearly all actives have a fitted effect of over 55% in size
Target sequence (A8B2U2 whole entry, looked up): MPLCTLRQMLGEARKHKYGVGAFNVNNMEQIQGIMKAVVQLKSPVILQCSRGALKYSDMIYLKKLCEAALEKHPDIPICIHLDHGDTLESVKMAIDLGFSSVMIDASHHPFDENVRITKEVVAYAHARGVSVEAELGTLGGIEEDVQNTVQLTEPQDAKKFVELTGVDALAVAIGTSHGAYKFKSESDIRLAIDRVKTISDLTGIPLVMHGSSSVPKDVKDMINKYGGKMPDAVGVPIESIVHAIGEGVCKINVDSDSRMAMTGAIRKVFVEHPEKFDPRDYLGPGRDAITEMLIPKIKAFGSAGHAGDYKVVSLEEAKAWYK
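Giardia FBPA (40 nM reagent) was preincubated 10 min at RT with compound (up to 57.5 uM final), then substrate plus GAPDH/TPI/NAD/arsenate coupling system with diaphorase/resazurin was added; resorufin fluorescence (525/598 nm) was read after 20 min.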
NS1 inh: influenza NS1 inhibition; Potency, µM (series often up to 46.1 µM), for the others: at the top dose activity, positive = more growth; actives 0.4% (n = 270,000); calls by dose curve; note: potency is the fitted concentration of half-maximal effect; actives are rising curves; nearly all actives have a fitted effect of over 50% in size
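A cell-based growth assay was used: compounds that relieve NS1-induced slow growth of budding yeast raise OD600. Assay medium was yeast nitrogen base with ammonium sulphate and -URA supplement, pH 6.0, with 2% galactose.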
CHX counter: counter-screen for Shiga toxin inhibitors: cycloheximide protein synthesis inhibition; actives 12% (n = 300,000); cell reporter, cycloheximide protein synthesis inhibition counterscreen; max response, %; in the data active = max response mostly above about 13%, no sharp cut-off; inactive = mostly below about 14%; note: read at 38.3 µM for the half of the compounds with a filed dose; 0% is about no effect
The depositor's hits bear a star; ? = inconclusive; . = not tested or not shown; + = active, no number; [ ] = remark or other dose. Unless noted, calls come from the whole dose curve; as a rule, active = well fitted curve in the direction sought with a large enough effect; inconclusive = small, poorly fitted or top-dose-only effect, or another doubt; inactive = no such curve, though single readings can be large; an effect the other way counts as inactive or inconclusive.

SMILES | Shiga toxin inh | Pf growth 48h | Pf growth 96h | Giardia FBPA inh | NS1 inh | CHX counter
COc1ccc(C(C(=O)NC(C)(C)C)N(Cc2ccc(C)cc2)C(=O)CCC(=O)Nc2cc(C)on2)cc1 (stereo not given) | -1.6 | 9.28µM* | 14.0% | 2.5% | -1.8% | -5.6
COc1ccc(CCN(/C=C2\Sc3ccccc3C2=O)C(C)=O)cc1OC | 90.9 | 100.1% | 38.1% | -4.5% | -3.5% | 41.7*
COc1ccc(-c2cc(C(=O)Nc3ccccc3SC)no2)cc1 | 32.6 | 24.8% | 0.0% | -2.7% | -6.4% | 6.3
COc1cc(C2/C(=C(\O)c3ccc4c(c3)CC(C)O4)C(=O)C(=O)N2CCN2CCOCC2)cc(OC)c1OC (stereo not given) | -7.0 | 0.2% | ? | . | 16.8% | 1.0
COc1ccc(CN2CCN(S(=O)(=O)c3ccc(NC(C)=O)cc3)CC2)c(OC)c1OC | -6.4 | ? | 13.1µM* | ? | 5.2% | 5.5
Cn1cc(C(=O)NCc2ccc(Cl)cc2)c(=O)c2cc(S(=O)(=O)N3CCOCC3)ccc21 | -13.7 | ? | 6.1% | 10.4% | -6.9% | -1.0
Nc1nnn(CC(=O)N/N=C/c2cn[nH]c2-c2ccccc2)n1 | -2.9 | -1.0% | 11.9% | 0.8% | 2.7% | -4.2
O=C(c1cc[n+]([O-])cc1)N1CCc2c([nH]c3ccccc23)C1c1ccccc1Cl (stereo not given) | -12.3 | ? | -1.3% | -0.7% | -3.6% | 1.0
COc1cc(CNCc2ccccn2)ccc1OCc1ccc(Cl)cc1Cl | -6.9 | ? | 10.4µM* | 10.4% | 2.6% | -3.8
CCNc1c(NC(=O)C2CCC(C)CC2)c(=O)oc2ccccc12 (stereo not given) | -8.2 | ? | -1.1% | 0.2% | -8.3% | -0.6
CCCCn1c(N)c(N(CC(C)C)C(=O)C2CCN(S(=O)(=O)c3ccc(Cl)cc3)CC2)c(=O)[nH]c1=O | . | 9.28µM* | 9.28µM* | . | . | .
CC(=Nc1ccccc1)C1=C(O)CC(C)(C)CC1=O | 44.7 | 13.8% | ? | -1.6% | . | 21.6*
COc1ccc(-n2nc(C(=O)NCC(=O)N3CC(C)CC(C)C3)c3ccccc3c2=O)cc1OC (stereo not given) | -5.9 | 5.86µM* | 1.65µM* | . | 1.9% | -2.8
Cc1ccc(CNS(=O)(=O)c2cc(F)ccc2CN2C(=O)c3cccnc3C2=O)o1 | 15.8 | 26.4% | ? | 2.7% | 0.9% | 2.8
Cc1ccc(C(=O)NNC(=O)c2cc(C)nc3ccccc23)cc1 | . | -6.8% | -12.0% | . | . | .
Cc1ccc(/C=N/N2CCCCC2)o1 | 56.1* | 30.1% | 41.0% | 1.4% | . | 38.5*
CCOc1ccccc1/C=N/NC(=O)c1nnn(-c2nonc2N)c1CN1CCCC1 | 0.2 | -1.0% | 32.8% | -18.8% | -3.9% | -0.8
Cc1cc(C)cc(OCC(=O)Nc2nc(-c3cccnc3)cs2)c1 | -8.3 | ? | 14.7µM* | -15.8% | 4.5% | -3.1
CCN(CC)c1ccc(NC(=O)c2ccco2)cc1 | 66.3* | -10.9% | -16.7% | -6.4% | -13.7% | 22.5*
CCN1C(=O)[C@H]2[C@H]3[C@H](O)[C@H](O)C/C(=N/O[C@@H](C)c4cc(-c5c(C)cc(C)cc5C)no4)[C@@H]3CC[C@@H]2C1=O | . | . | . | -2.2%[12.9 µM] | . | .
O=C(CN1CCCCC1)NCC(=O)Nc1ccc(F)c(F)c1F | . | 3.3% | -1.6% | . | . | .
FC(F)(F)c1cc(-c2ccco2)nc(NCc2ccccc2)n1 | 46.1 | ? | ? | -5.7% | 7.2% | 2.6
COc1ccc(-c2cc(C(=O)Nc3cc(Br)ccc3O)no2)cc1 | 40.5 | 10.4µM* | -0.7% | 14.9% | 4.0% | 23.0*
Cc1cc(-c2nnc(CCC(=O)NCC(C)c3ccccc3)o2)no1 (stereo not given) | -1.3 | -11.4% | 2.4% | . | 0.6% | 13.4
O=C(CS(=O)(=O)c1ccc2ccccc2c1)N1CCCCCC1 | 51.4* | -5.5% | ? | 5.9% | . | 44.3*
SMILES | Shiga toxin inh | Pf growth 48h | Pf growth 96h | Giardia FBPA inh | NS1 inh | CHX counter
Cc1noc(C)c1COc1ccccc1C(=O)N(C)Cc1ccco1 | . | -0.7% | -16.6% | . | . | .
Cc1ccc(/C=N/NC(=O)c2ccoc2C)o1 | 116.7* | 104.3% | 39.5% | 1.7% | -5.8% | 43.9*
Cc1cnc(CNc2cc(-c3cccc(NS(C)(=O)=O)c3)ncn2)cn1 | . | . | . | -7.4% | . | .
Nc1nc(SCc2ccc3c(c2)OCCO3)n[nH]1 | 71.2* | 38.1% | 17.6%[5.75 µM] | -20.3% | -4.4% | 21.2
O=C(c1cccc(F)c1)N1CCC2(CC1)CCN(c1ccc(-c3ccccc3)cc1)CC2 | . | . | . | 3.3% | . | .
CN=c1scc(-c2cccs2)n1/N=C/c1ccc(O)c(O)c1O | -12.3 | ? | ? | ? | ? | -5.2
CCn1c2ccccc2c2nnc(SCC(=O)Nc3c(C)n(C)n(-c4ccccc4)c3=O)nc21 | -25.7 | ? | 11.7µM* | -6.1% | -5.0% | -4.2
C[C@@H](C(=O)NCc1ccc(C(F)(F)F)nc1)[C@H]1C[C@]1(C)[C@H](NC(=O)OCc1ccccc1)c1ccccc1 | . | . | . | -6.0% | . | .
O=c1c(-c2ccccc2)nc2cnc(Nc3ccccc3)nc2n1Cc1cccs1 | . | . | . | 3.9% | . | .
Cc1cccc(N2C(=O)N3[C@H](c4ccc(Br)cc4)[C@@H]4C(=O)N(C(C)(C)C)C(=O)[C@@H]4[C@]3(C)C2=O)c1 | -5.3 | ? | ? | -11.1% | 4.4% | -0.9
COc1ccccc1CCc1nnc(CCC(=O)N(C)Cc2ccncc2C)o1 | 8.0 | -12.1% | 18.6% | 3.8% | 0.9% | -0.8
COc1ccc(OCC(=O)Nc2cccc(-c3nc4ccccc4[nH]3)c2)cc1 | 19.9 | ? | 11.7µM* | 2.3% | -37.6% | 13.7*
Nc1ccn(CC(=O)N[C@H](CO)Cc2c[nH]c3ccccc23)c(=O)n1 | . | 35.8% | 45.3% | . | . | .
c1cc(OCCCN2CCCCC2)ccc1CN1CCCCC1 | -1.3 | . | -14.6% | 8.5% | 6.4% | -3.1
COc1ccc2c(Cl)c(C(=O)NCCCn3ccnc3)sc2c1 | 38.5 | ? | 9.2% | -1.4% | -12.5% | 19.7*
c1ccc(COc2ccc(OCCCN3CCCC3)cc2)cc1 | + | 72.3% | 9.6% | -25.5% | 13.5% | 38.0*
O=C(c1cc([N+](=O)[O-])ccc1Cl)N1c2ccccc2Sc2ccccc21 | -11.2 | 7.38µM* | 2.08µM* | -14.2% | -10.5% | 10.6
